Results published in PubChem BioAssay (NCI).
“And” between values parts separate entries of the source, which are not always exact repeats. Identical values can stand only once. Compounds without any hit were thinned out: in the full panel of roughly 79,000, 15% have a hit. Cut-off read from the data, not from the text of the source: active = growth inhibition above about 70%; inactive = the rest.

Columns and labels:
[1] = NCI Yeast Anticancer Drug Screen. Data for the rad50 strain (AID 155);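 note: 0% = growth of vehicle-only cultures of the same strain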; settings: S. cerevisiae rad50 strain growth inhibition, hits give high values; at 50.0 µM unless noted
In short: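 Readout: growth inhibition relative to vehicle-treated cultures. Compound exposure was carried out in a genetically defined yeast strain deficient in DNA damage repair.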

[2] = NCI Yeast Anticancer Drug Screen. Data for the mec2-1 strain (AID 157); settings: S. cerevisiae mec2-1 strain, hits give high values; at 50.0 µM unless noted
In short: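 mec2-1 yeast strain, carrying an alteration in DNA damage repair or cell cycle control, was exposed to compounds; growth inhibition was measured relative to vehicle-treated controls.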

[3] = NCI Yeast Anticancer Drug Screen. Data for the sgs1 mgt1 strain (AID 161);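 note: 0% = growth of cultures given vehicle only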; settings: S. cerevisiae sgs1 mgt1 strain, hits give high values; at 50.0 µM unless noted
In short: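 Compounds are added to genetically altered yeast, and growth is compared with cultures given vehicle alone to give percent inhibition.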

[4] = NCI Yeast Anticancer Drug Screen. Data for the cln2 rad14 strain (AID 165);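 note: 0% = growth equal to vehicle treated cultures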; settings: S. cerevisiae cln2 rad14 strain, hits give high values; at 50.0 µM unless noted
In short: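 Yeast carrying cln2 and rad14 alterations (cell cycle control and DNA damage repair) were exposed to compounds. Growth inhibition was measured against vehicle-treated controls.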

[5] = NCI Yeast Anticancer Drug Screen. Data for the bub3 strain (AID 167); settings: S. cerevisiae bub3 mutant strain, hits give high values; at 50.0 µM unless noted
In short: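 Readout: yeast growth inhibition, expressed relative to vehicle-only wells. The test organism is a mutant strain from a panel with lesions in DNA repair or checkpoint genes.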

[6] = NCI Yeast Anticancer Drug Screen. Data for the mlh1 rad18 strain (AID 175); settings: S. cerevisiae mlh1 rad18 strain growth inhibition, hits give high values; at 50.0 µM unless noted
In short: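 Growth inhibition of the yeast strain was measured after compound exposure and expressed relative to vehicle-treated controls. The strain carries defined defects in DNA damage repair.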

Measured: growth inhibition

O=C(O)c1ccccc1-c1ccccc1
inactive: [1] -19.2% | [2] -36.1% | [3] -12.4% | [4] 4.3% | [5] -15.3% | [6] -1.9%

CCOC(=O)Nc1nc2ccccc2n1CN1CCCC1
inactive: [1] -4.7% | [2] -17.9% | [3] -11.3% | [4] 3.65% | [5] 22.4% | [6] 18.8%

[N-]=[N+]=Nc1cccc(-c2n[nH]c(Cl)cc2=O)c1
inactive: [1] -19.9% | [2] -11.6% | [3] -38.6% | [4] 3.1% | [5] -10.9% | [6] -34%

Fc1ccccc1C1SCc2nc3cc4ccccc4cc3n21 (stereo not drawn)
inactive: [1] -33.6% | [2] -17.8% | [3] 0.95% | [4] -1.45% | [5] -0.95% | [6] 40%

COc1c2c(c(OC)c3c(=O)cc(C/C(=N/NC(=O)C[n+]4ccccc4)C(=O)Nc4cc(C)ccc4C)oc13)OCO2
inactive: [1] -13.4% | [2] -6.65% | [3] -18.1% | [4] 5.6% | [5] -3.15% | [6] -0.3%

CCCCCCCCCCCC
inactive: [1] -33.9% | [2] 25.4% | [3] 13.6% | [4] -25.9% | [5] 37.9% | [6] -9.9%

OC1c2ccccc2C2c3ccccc3C1C2Cl (stereo not drawn)
inactive: [1] 43.8% | [2] 5.9% | [3] 25.8% | [4] 35.3% | [5] -5.7% | [6] 39.8%

CCCCN(CCCC)C(=O)C(=O)C(C(=O)c1ccc(OC)cc1)c1ccc(OC)cc1 (stereo not drawn)
inactive: [1] -8.95% | [2] -1.5% | [3] -11.8% | [4] -10.3% | [5] 14.1% | [6] -3.95%

CN(C)c1ccc(N=C(C#N)C(=O)c2ccccc2)cc1
inactive: [1] -4.3% | [2] 17.6% | [3] -6.7% | [4] -21.6% | [5] -15% | [6] -12.2%

CCC(=O)c1cccc2cccc(C(c3ccccc3)c3ccccc3)c12
inactive: [1] 1.85% | [2] 14.4% | [3] 6.35% | [4] -7.05% | [5] 8.7% | [6] -19.6%

C=C1C(=O)C23[C@H](O)C1CC[C@H]2[C@]12COC3(O)[C@@H](O)[C@@H]1C(C)(C)CC[C@@H]2O
inactive: [1] 3.65% | [2] -20.6% | [3] 19.8% | [4] -0.6% | [5] -0.5% | [6] -46.1%

O=C(O)c1cc(Cl)c2ccccc2c1O
inactive: [1] 46.8% | [2] 45.8% | [3] 46.8% | [4] 31.6% | [5] 42.1% | [6] 33.1%

C[C@]12C=CC(=O)C=C1CC[C@@H]1[C@@H]2C(=O)C[C@@]2(C)[C@H]1CC[C@]2(O)C(=O)COC(=O)CSc1c2ccccc2nc2ccccc12
inactive: [1] 35.6% | [2] 5.8% | [3] 8.15% | [4] 24.8% | [5] -9.4% | [6] 19.3%

CCC1([N+](C)(C)C)CSC1C (stereo not drawn)
inactive: [1] 5.15% | [2] 2.9% | [3] 4.35% | [4] -26.6% | [5] -8.65% | [6] -0.95%

C=CCN1C(=O)CS/C1=N/NC(=O)C(O)(c1ccccc1)c1ccccc1
inactive: [1] -19.6% | [2] -47.7% | [3] 6.1% | [4] -25.4% | [5] -24.3% | [6] -4.05%

O=CC(O)C(Cl)C(Cl)C(O)CCl (stereo not drawn)
inactive: [1] -0.65% and 2.1% | [2] -1.85% and -3.6% | [3] 0.65% and 8.3% | [4] 9.75% and -46% | [5] -2.65% and -11% | [6] 40.7% and -14.5%

COc1ccc(OC2OC(CO)C(O)C(O)C2O)cc1 (stereo not drawn)
inactive: [1] 8.9% | [2] -0.1% | [3] -4.3% | [4] 18.1% | [5] 6.5% | [6] -50.6%

CC(=O)Oc1c(C)c2c(c3ncccc13)OC(C)C2 (stereo not drawn)
inactive: [1] 39.2% | [2] 14.1% | [3] 32.4% | [4] 19.1% | [5] 40.1% | [6] 34.8%

CN1C(=O)OC2OC(C)(c3ccc(S(=O)(=O)c4ccccc4)cc3)C(=O)CC21 (stereo not drawn)
inactive: [1] -7.1% | [2] 22.7% | [3] -10.5% | [4] -27% | [5] 5.65% | [6] 2.25%

C=C1N(c2cc3ccccc3o2)C(=O)OC12CCCCC2
inactive: [1] -37.5% | [2] -2.2% | [3] -8% | [4] 8.8% | [5] -2.55% | [6] 18.9%

O=C(OCc1ccccc1)ON1C(=O)C2C3C=CC(C3)C2C1=O (stereo not drawn)
inactive: [1] -26.4% | [2] -54.2% | [3] 12.5% | [4] -9.1% | [5] -19% | [6] 5.05%

COc1ccc(C2c3cc4c(cc3C(O)C3CCC(=O)N23)OCO4)cc1 (stereo not drawn)
inactive: [1] -31.6% | [2] 3.3% | [3] -17.2% | [4] -1.25% | [5] -7.4% | [6] -15.1%

C=Nc1ccc(Nc2ccccc2)cc1
inactive: [1] 5.7% | [2] -5.2% | [3] -2.4% | [4] -3.25% | [5] -1.6% | [6] 3.3%

CC(=O)OCC1OC(n2c(-c3ccc(C)cc3)cc(-c3ccco3)c(C#N)c2=O)C(OC(C)=O)C(OC(C)=O)C1OC(C)=O (stereo not drawn)
inactive: [1] 10.6% and -5.75% | [2] 10.6% and -5.75% | [3] 20.6% and 4.95% | [4] 13.5% and -16.8% | [5] 27.4% and -4.4% | [6] 14.4% and 9.7%

CC(=O)OCCc1cccnc1/C=N/O
inactive: [1] -12.9% | [2] -22.5% | [3] -1.4% | [4] 20.6% | [5] -16.4% | [6] -5.2%

CN(O)C(=O)CCC(NC(=O)CCC(N)C(=O)O)C(=O)NCC(=O)O (stereo not drawn)
inactive: [1] -25.4% | [2] -9.3% | [3] -11.9% | [4] 0.1% | [5] 1.6% | [6] -51.8%

CCC(=O)OC(CCC1CCCO1)CCC1CCCO1 (stereo not drawn)
inactive: [1] 11.5% | [2] 12.2% | [3] 3.75% | [4] 12.4% | [5] 22.9% | [6] -3.55%

CCCCCC(=O)OC(c1ccc(Cl)cc1)c1ccc(Cl)cc1
inactive: [1] -5.2% | [2] -26.2% | [3] 5.5% | [4] 12.6% | [5] 26.8% | [6] 5.3%

C#CCOC(=O)Nc1ccccc1
inactive: [1] 21.6% and 1.85% | [2] 12.7% and -1.2% | [3] -8.7% and -8.65% | [4] -72.2% and -54.2% | [5] -1.1% and -10.6% | [6] 5.55% and -0.8%

CC(C)(O)CCNc1ncnc2c1ncn2C1OC(CO)C(O)C1O (stereo not drawn)
inactive: [1] 2% | [2] -1.75% | [3] 9.7% | [4] -6.8% | [5] 13.9% | [6] 13.8%

N#CC(NNC(=O)Cc1ccccc1)c1ccc(O)cc1 (stereo not drawn)
inactive: [1] -18.1% | [2] -22.6% | [3] -37.1% | [4] -7.05% | [5] -25.6% | [6] -32.5%

C(=C1CCCCC1)c1ccccn1
inactive: [1] -9.2% | [2] 24.9% | [3] -10.7% | [4] -23.3% | [5] -18.8% | [6] -24.9%

O=C1C=CC=C/C1=C1/SC(c2ccccc2)=C(O)N1c1ccccc1
inactive: [1] -40.2% | [2] -8.2% | [3] -12.5% | [4] -17.3% | [5] -19.9% | [6] -18.5%

CC1=Nc2ccccc2S/C1=C(/C)NNS(=O)(=O)c1ccc(C)cc1
inactive: [1] 10.1% | [2] -0.05% | [3] 0.25% | [4] -6.3% | [5] 7.75% | [6] 18.1%

C[N+](C)(C)CC(O)C[N+](C)(C)C
inactive: [1] 12.1% | [2] 6.15% | [3] 3.6% | [4] -42.1% | [5] -3.5% | [6] 22.7%

COCCOC(=O)c1ccc(C)cc1
inactive: [1] 9.8% | [2] 17.8% | [3] 10.6% | [4] 14.8% | [5] 12.1% | [6] 8.1%

Cc1ccc(S(=O)(=O)N/N=C(\c2nc3ccc(Cl)cc3[nH]c2=O)C(O)c2cccc([N+](=O)[O-])c2)cc1 (stereo not drawn)
inactive: [1] -1.5% | [2] -24% | [3] -9.35% | [4] 11.7% | [5] -22.6% | [6] -0.5%

Cc1cc(=O)oc2nn(CCO)c(C)c12
inactive: [1] -35.3% | [2] -17.6% | [3] -10.1% | [4] -41.9% | [5] -10.6% | [6] -13.7%
